Results reported in PubChem BioAssay (Tox21).
Inconclusive results are not listed. Calls of active or inactive are those of the source. The call rests on the fitted dose curve. Positions of bridges follow the written chain, without caps; N, C: chain ends. Non-standard residues stand in square brackets, D forms with d. Residues, ends and D or L forms follow the SMILES beside them. hArg = N=C(N)NCCCC[C@H](N)C(=O)O; Mpa = O=C(O)CCS

assay: qHTS assay for small molecule disruptors of the mitochondrial membrane potential - cell viability (AID 720634); conditions: HepG2 viability, ATP luminescence (CellTiter-Glo), 1 h; series mostly up to 83.2 µM; activity change, negative = cytotoxicity: at the top concentration;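 further: human HepG2 liver cancer cells; nearly all actives have a fitted effect of over 20% in size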
Description: U.S. Tox21 Program National Center for Advancing Translational Sciences [NCATS] NIH Chemical Genomics Center [NCGC] U.S. Environmental Protection Agency [EPA] National Institutes of Environmental Health Sciences [NIEHS] National Toxicology Program [NTP] U.S. Food and Drug Administration [FDA] Tox21 Assay Overview: Mitochondrial membrane potential (MMP), one of the parameters for mitochondrial function, is generated by mitochondrial electron transport chain that creates an electrochemical gradient by a series of redox reactions. This gradient drives the synthesis of ATP, a crucial molecule for various cellular processes. Measuring MMP in living cells is commonly used to assess the effect of chemicals on mitochondrial function; decreases in MMP can be detected using lipophilic cationic fluorescent dyes. […] The dye accumulates in the mitochondria of healthy cells as aggregates, with red fluorescence. The mitochondrial potential decreases and the dye could not accumulate in the mitochondria and remains in the cytoplasm in monomers, with green fluorescence. In addition to the mitochondrial potential assay, these cells were also used to test the cytotoxicity by determining the cell viability in the culture based on the quantitation of ATP present. The cytotoxicity was measured in the same assay well of MMP assay.
Tox21 Assay Protocol Summary: 2,000 HepG2 cells in 5 uL/well were dispensed into black, clear-bottom 1536-well plates using a Multidrop Combi (Thermo Scientific) dispenser. The assay plates were incubated for an overnight at 37 C to allow cells to attach to the wells, followed by the transfer of 23 nL compound or DMSO vehicle by a pin tool (Kalypsys). The plates were incubated for 1 hr at 37 C and 5% CO2, followed by the addition of 5 uL of 2X m-MPI dye into each well using Flying Reagent Dispenser (Aurora Discovery) and then CellTiter-Glo reagent was added at 4 uL/well and incubated 30 min at room temperature. Then luminescence intensity was quantified on a ViewLux CCD-based plate reader.
On the % scale 0 is the no-effect control and ±100 the full control effect.

| SMILES | activity change, negative = cytotoxicity | outcome |
| --- | --- | --- |
| CC(=O)OCC(=O)Nc1cc(C#N)cc(NC(=O)COC(C)=O)c1Cl | 1.94% (inactive) |  |
| CSc1cnccn1 | -3.23% (inactive) |  |
| CC(=O)O[Si](C)(OC(C)=O)OC(C)=O | -12.1% [at 95.3 µM] (inactive) |  |
| OCC(O)CN1CCN(c2ccccc2)CC1 (stereo not given) | 3.31% (inactive) |  |
| O=NN(CCCl)C(=O)NC1CCCCC1 | 4.63% (inactive) |  |
| C=CCCCCCCCC | 4.55% [at 95.3 µM] (inactive) |  |
| NC(=O)[C@@H]1CSSCCC(=O)N[C@@H](CCCCN=C(N)N)C(=O)NCC(=O)N[C@@H](CC(=O)O)C(=O)N[C@@H](Cc2c[nH]c3ccccc23)C(=O)N2CCC[C@H]2C(=O)N1 ([Mpa][hArg]GDWPC-NH2; disulfide 1-7) | -5.68% (inactive) |  |
| CC1OCCC1=O (stereo not given) | 6.81% (inactive) |  |
| O=[N+]([O-])c1c(Cl)cc(Cl)cc1Cl | -0.592% (inactive) |  |
| CCCCCCCCCCCCCCCCCC#N | -6.01% [at 95.3 µM] (inactive) |  |
| OCC1(CO)COCOC1 | 7.23% (inactive) |  |
| N[C@@H](CSCCCO)C(=O)O | 0.839% (inactive) |  |
| CC(C)CCOC(=O)c1ccccc1 | 1.15% (inactive) |  |
| NCCOCCN | 4.28% (inactive) |  |
| C=CCSSCCC | 8.31% (inactive) |  |
| CC(=O)OC(C)=O | -10.2% [at 95.3 µM] (inactive) |  |
| CO/N=C(/C(=O)N[C@@H]1C(=O)N2C(C(=O)[O-])=C(C[n+]3ccn4ncccc43)CS[C@H]12)c1nsc(N)n1 |  | inactive |
| CN(C)CCCCl | -2.27% [at 95.3 µM] (inactive) |  |
| CCCCCc1cccc(=O)o1 | 5.72% (inactive) |  |
| O=C(Cl)c1ccccc1[N+](=O)[O-] | 13.2% [at 95.3 µM] (inactive) |  |

| SMILES | activity change, negative = cytotoxicity | outcome |
| --- | --- | --- |
| CCCCOC(=O)C(C)O (stereo not given) | 8.18% (inactive) |  |
| CC1(C)CC(OC(=O)CCCCCCCCC(=O)OC2CC(C)(C)NC(C)(C)C2)CC(C)(C)N1 | 5.62% [at 39.1 µM] (inactive) |  |
| O=C1CCC(=O)N1Cl | -13.1% (inactive) |  |
| C=CCOC(=O)CCCCCC | 5.52% (inactive) |  |
| Cc1c(C(=O)c2c[nH]n(C)c2=O)ccc(S(C)(=O)=O)c1C1=NOCC1 | 6.1% [at 39.1 µM] (inactive) |  |
| O=Cc1cc2ccccc2o1 | -3.1% (inactive) |  |
| CCCCCC(C)O (stereo not given) | 5.17% (inactive) |  |
| CC(C)CO | -1.54% [at 95.3 µM] (inactive) |  |
| Cn1nnc2c(C(N)=O)ncn2c1=O | 7.86% (inactive) |  |
| CC1=C(C(=O)O)N2C(=O)[C@@H](NC(=O)[C@H](N)C3=CCC=CC3)[C@H]2SC1 | -3.94% (inactive) |  |
| CC1(C)Oc2ccc(C#N)cc2[C@@H](N2CCCC2=O)[C@@H]1O |  | inactive |
| ONc1ccccc1 | -15.9% [at 95.3 µM] (inactive) |  |
| CC1(C)Cc2cccc(N)c2O1 | 4.46% (inactive) |  |
| O=C(O)CSCC(=O)NC1CCSC1=O (stereo not given) | 8.49% (inactive) |  |
| CC(C)(CO)C(O)C(=O)NCCCO (stereo not given) | 3.39% (inactive) |  |
| C/C=C(\C)C(C)=O | -12.1% (inactive) |  |
| N#Cc1cscn1 | 6.15% (inactive) |  |
| CC1=NN(c2ccc(S(=O)(=O)O)cc2)C(=O)C1 | 8.42% (inactive) |  |
| COc1nc(N)nc2nc[nH]c12 | 12.6% (inactive) |  |
| Cn1c(=O)c2c(ncn2CCO)n(C)c1=O | 1.78% (inactive) |  |
